Rows were chosen to be rich in hits. Some 6.9% of all compounds tested hit in one or more screens of this group.
FXIIa inh mix = human factor XIIa inhibitors, primary screen, biochemical, pooled compound mixtures, fluorogenic substrate; AID 684, 2007; purified FXIIa; 0.2% of 62,000 active; inhibition, % at 5 µM
JNK3 inh = JNK3 kinase activity inhibitors, primary screen, biochemical, human, purified enzyme | 0.61% of 60,000 active | inhibition, % at 8 µM | HTS | Mitogen-activated protein kinase 10 (Homo sapiens), P53779; in the data active = inhibition above about 17%
FXIa mix inh = FXIa protease inhibitors in compound pools, primary screen, biochemical, 10-compound mixtures; purified FXIa, fluorogenic substrate, pooled mixtures; inhibition, % at 5 µM; 0.19% of 62,000 active; AID 680, 2007;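 note: each value is inhibition by a whole ten-compound pool holding the compound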
M1 ag = M1 muscarinic receptor agonists, primary screen, CHO-M1 cells, Fluo-4 calcium, agonist mode; Fluo-4 calcium fluorescence; hits give high values; Muscarinic acetylcholine receptor M1; 3% of 64,000 active; AID 626, 2007; B-score at 10 µM;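 active = fluorescence rise, raw or as B-score row- and column-corrected plate score, outside the 99.7% band of its plate's samples, either direction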
M1 antagonist = antagonists of rat M1 muscarinic receptor. CHO-M1 cells, Fluo-4 calcium, ACh EC80 antagonist mode; hits give low values. B-score at 10 µM. 3.4% of 64,000 active. AID 628, 2007. Muscarinic acetylcholine receptor M1 (Rattus norvegicus), P08482;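 active = calcium fluorescence response, raw or row-and-column corrected B-score, differing from the plate sample mean either way at a set confidence level, mostly lower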
Target sequence (P08482 whole entry, looked up): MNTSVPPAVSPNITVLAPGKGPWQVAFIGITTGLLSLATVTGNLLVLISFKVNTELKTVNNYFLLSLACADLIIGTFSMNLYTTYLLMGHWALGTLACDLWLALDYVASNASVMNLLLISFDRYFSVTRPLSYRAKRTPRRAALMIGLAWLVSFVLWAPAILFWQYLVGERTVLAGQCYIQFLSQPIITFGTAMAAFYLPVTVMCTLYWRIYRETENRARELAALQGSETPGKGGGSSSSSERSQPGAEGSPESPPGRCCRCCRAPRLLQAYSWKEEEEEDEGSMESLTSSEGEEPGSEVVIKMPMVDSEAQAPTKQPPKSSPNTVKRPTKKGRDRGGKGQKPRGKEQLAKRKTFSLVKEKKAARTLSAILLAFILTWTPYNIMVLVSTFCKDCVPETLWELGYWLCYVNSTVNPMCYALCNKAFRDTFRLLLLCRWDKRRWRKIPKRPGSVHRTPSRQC
Her2 expr inh = inhibitors of Her2 protein expression, primary screen, SKBR-3 cells, AlphaScreen, 66K library | Receptor tyrosine-protein kinase erbB-2 (Homo sapiens), P04626 | SKBR-3 HER2 protein level, 18-24 h; hits give low values | HER2 level % of control, % at 10 µM | 0.69% of 65,000 active | AID 645, 2007;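 active = HER2 level under 5% of the carrier-only control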;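 note: lower value means stronger loss of Her2 protein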
M1 antag conf = rat M1 muscarinic receptor antagonists, confirmation, CHO cells, Fluo-4 calcium, duplicate; shares compounds with M1 antagonist; ACh EC80 antagonism; hits give low values; calcium response (max-min fluorescence) at 10 µM; 43% of 1,700 active; AID 677, 2007;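 active = calcium response below the same-plate mean of wells given acetylcholine alone at its 80%-effect dose, minus 3 SD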
mGluR4 antag = human mGluR4 response to M1 antagonist hits, M1 allosteric modulator project, cell-based, antagonist mode, secondary assay 1 | shares compounds with M1 antagonist | CHO-mGluR4 calcium flux, Fluo-4 fluorescence, glutamate EC80; hits give low values | fluorescence response (max-min) at 10 µM | 0.9% of 1,700 active;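 active = fluorescence response below the plate's average for near-maximal glutamate wells, less 3 SD of those wells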;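 note: raw unnormalized fluorescence span taken in the window right after glutamate addition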
Each line names hits and unclear results; the compound was inactive in the other large screens (follow-up assays come after a bar, where shown). Cut-off read from the data, not from the text of the source, unless noted: active = inhibition above about 20% (passing the limit was not always enough); inactive = the rest.

Cc1ccc(S(=O)(=O)N2CCN(C(=O)CSc3nnc(-c4ccco4)o3)CC2)cc1	M1 antagonist -3 | M1 antag conf inactive | mGluR4 antag inactive
Cc1ccc(S(=O)(=O)N(C)CC(=O)Nc2ccncc2)cc1	none
Cn1nnnc1P(=O)(c1ccccc1)c1ccccc1	none (no result: JNK3 inh)
COc1ccccc1N1CCN(CCCC(=O)c2ccc(F)cc2)CC1	M1 antagonist -2 | M1 antag conf 266 | mGluR4 antag inactive
O=C(CCN1CCc2ccccc2CC1)c1ccc2c(c1)OCCO2	M1 antagonist -3.9 | M1 antag conf 215 | mGluR4 antag inactive
O=C(OCn1nnc2ccccc2c1=O)C1=COCCO1	none
COc1ccccc1N1CCN(C(=O)CCn2c(=O)[nH]c3ccsc3c2=O)CC1	none (no result: JNK3 inh)
O=C(Cn1ncc2ccccc21)N1CCc2ccccc21	M1 antagonist -2.3 | M1 antag conf inactive | mGluR4 antag inactive
Cc1cc(NC(=O)CS(=O)(=O)c2cn(Cc3ccc(F)cc3)c3ccccc23)no1	none
O=C(c1ccco1)[C@@H]1[C@@H]2C(=O)N(c3ccccc3)C(=O)[C@@H]2C2c3ccccc3C=CN21 (stereo not given in full)	none
CC(CCc1ccc(O)cc1)N(C)CCc1ccccc1 (stereo not given)	M1 antagonist -3.1 | M1 antag conf 404 | mGluR4 antag inactive
O=C(c1oc(=O)c2ccccc2c1-c1ccccc1)N1CCN(C2CCCCC2)CC1	M1 antagonist -6.6 | M1 antag conf 349 | mGluR4 antag inactive
O=C(CCNS(=O)(=O)c1cccc2nsnc12)N1CCN(c2ccccn2)CC1	M1 antagonist -2 (no result: JNK3 inh) | M1 antag conf 42 | mGluR4 antag inactive
COc1ccc2nc(NC(=O)CSc3nnc(-c4ccoc4C)n3C)sc2c1	M1 antagonist -11 | M1 antag conf inactive | mGluR4 antag inactive
COc1ccc(CN2CCN(c3ccccn3)CC2)cc1OCc1ccccc1	M1 antagonist -2.7 | M1 antag conf 573 | mGluR4 antag inactive
O=C(C1CCCN1S(=O)(=O)c1ccc(Cl)c(Cl)c1)N1CCCCC1 (stereo not given)	none
O=C(CCCN1CCC(c2ccccc2)C1)c1ccc2c(c1)OCCO2 (stereo not given)	M1 antagonist -8.8 | M1 antag conf 251 | mGluR4 antag inactive
O=C(Cn1c(C(=O)N2CCN(C3CCCC3)CC2)cc2sccc21)c1ccccc1	none
O=C(c1ccc2c(c1)OCO2)N(c1ccc(Cl)cc1)C1C=CS(=O)(=O)C1 (stereo not given)	none
Cc1ccc2nc(NC3=NCN(Cc4ccc5c(c4)OCO5)CN3)nc(C)c2c1	M1 antagonist -4.2 | M1 antag conf 90 | mGluR4 antag inactive
CCn1c(=NC(=O)c2ccc(S(=O)(=O)N3CCOCC3)cc2)sc2cccc(OC)c21	M1 antagonist -1.8 | M1 antag conf inactive | mGluR4 antag inactive
CCCCN1C(=O)C2ON(c3ccccc3C)C(c3ccco3)C2C1=O (stereo not given)	M1 antagonist -0.94 | M1 antag conf 532 | mGluR4 antag inactive
CC(C)NC(=O)c1ccccc1NC(=O)CN(c1ccc2c(c1)OCO2)S(C)(=O)=O	none
Cc1cc(C2=CC(C)(c3cc(C)oc3C)Nc3nc(C(F)(F)F)nn32)c(C)o1 (stereo not given)	none
COc1cccc(OC)c1C(=O)N1CCN(Cc2ccccc2C(F)(F)F)CC1	M1 antagonist -3 | M1 antag conf inactive | mGluR4 antag inactive
CC(=O)C1C(c2ccco2)c2c(noc2C)CC1(C)O (stereo not given)	none (no result: JNK3 inh, Her2 expr inh)
CCOC(=O)c1c(NC(=O)CSc2nnc(CNC(=O)c3ccco3)n2C)sc2c1CCC2	none (no result: JNK3 inh)
CCOC(=O)CNc1c(-c2ccc(O)cc2)nc2ccccn12	none
CCCC(CCC)C(=O)OC1C[C@H]2CC[C@@H](C1)[N+]2(C)C (stereo not given in full)	M1 antagonist -15 | M1 antag conf 30 | mGluR4 antag inactive
CC(C)CCn1c(NCCN(C)C)nc2c1c(=O)[nH]c(=O)n2C	M1 antagonist -4 | M1 antag conf inactive | mGluR4 antag inactive
CC(C)n1cc(/C=C(\C#N)S(=O)(=O)c2ccccc2)c2ccccc21	none
COc1ccc(-c2cc(=O)oc3cc(OCc4nn[nH]n4)ccc23)cc1	none
CCN1CCCC1CNC(=O)C1CCN(Cc2nc(-c3cccc(Br)c3)oc2C)CC1 (stereo not given)	none
CCC(C)(C)n1nnnc1C(c1ccc(OC)c(OC)c1)N1CCN(c2ccc(OC)cc2)CC1 (stereo not given)	none
O=C(Cc1ccc(Cl)cc1)Nc1ccccc1CO	M1 antagonist -2.5 (no result: JNK3 inh) | M1 antag conf inactive | mGluR4 antag inactive
O=C(CSc1nc2cc(Cl)ccc2s1)NC(=O)NCc1ccco1	M1 antagonist -2.1 | M1 antag conf inactive | mGluR4 antag inactive
CCN(CCCNC(=O)C1CCCN(S(=O)(=O)c2cnc[nH]2)C1)c1ccccc1 (stereo not given)	none
CC(C(=O)c1ccccc1)n1cnc2ccccc2c1=O (stereo not given)	M1 antagonist -10 | M1 antag conf inactive | mGluR4 antag inactive
N#CC1=C2SCN(c3ccccc3)CN2C(=O)CC1c1cccs1 (stereo not given)	M1 antagonist -3.6, Her2 expr inh -20 | M1 antag conf inactive | mGluR4 antag inactive
Cc1cccc(-n2nc3c(c2NC(=O)CCC2CCCCC2)CS(=O)C3)c1C (stereo not given)	none
Cc1ccc2cc(C#N)c(SCC(=O)NCC3CCCO3)nc2c1 (stereo not given)	none
CCn1c(SCC(=O)N2CCN(S(=O)(=O)c3ccccc3)CC2)nnc1-c1cccs1	none
CCOC(=O)CC(Nc1nc(N2CCOCC2)nc(N2CCOCC2)n1)c1ccccc1Cl (stereo not given)	M1 antagonist -12 | M1 antag conf 366 | mGluR4 antag inactive
COc1ccc(N2CCN(S(=O)(=O)c3ccc(Br)s3)CC2)cc1	M1 antagonist -18 | M1 antag conf inactive | mGluR4 antag inactive
COCC(=O)Nc1ccccc1NC(C)=O	none
CC1(C)Cc2c(C#N)c(N3CCOCC3)nc(-c3ccccc3)c2CO1	none (no result: FXIIa inh mix, FXIa mix inh)
Cc1cccn2c(=O)c3cc(C(=O)NC4CCCCC4)c(=N)n(CCN4CCOCC4)c3nc12	M1 antagonist -2.4 | M1 antag conf inactive | mGluR4 antag inactive
Cc1occc1-c1nnc(SCC(=O)Nc2ccccc2)n1C(C)c1ccccc1 (stereo not given)	none
